From PubChem BioAssay (NCI)
About 83,000 compounds went through this panel and 20% of them were active in at least one assay; those are over-represented in the sample as a whole.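 Each cell line was grown in a 96-well plate and treated with one concentration of compound for 48 hours. Values below 10 were considered active.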 Values without a mark were called inactive. Activity calls are given as the source filed them.

These compounds were tested on HCT-15 colon (assay: NCI-60 one-dose screen, 48 h (100 = growth as untreated, 0 = no growth, -100 = all killed)). Conditions: 10 µM unless noted.
Method: Growth inhibition of the HCT-15 human tumor cell line is measured as a screen for anti-cancer activity. Cells are grown in 96 well plates and exposed to the test compound for 48 hours. Compounds are tested at a single concentration, which is 10^-5 M for most compounds. The reported endpoint is percent growth (GI% or GIPRCNT), where numbers from 0 - 100% represent growth inhibition, and numbers from -100% - 0 represent cell death. For example, a value of 40 represents 60% growth inhibition. A value of 0 means no net growth occurred over the course of the experiment. A value of -40 indicates 40% of cells at the beginning of the experiment died by the end of the experiment. A value of -100 means all cells are dead at the end of the experiment.
NCI-60 Human Tumor Cell Lines Screen was performed using the standard one-dose NCI protocol, which is described in more detail at https://dtp.cancer.gov/discovery_development/nci-60/default.htm.
Compounds with GIPRCNT values below 10 were considered active. Activity score was based on GIPRCNT using the following formula: […]
Score is 0 for GIPRCNT values of 100 or above, 50 for GIPRCNT values of 0, and 100 for GIPRCNT values of -100.
With `CC(=O)OC1/C=C\CC/C=C\C1` (stereo not given) the growth was 98%. For `COc1cc(-c2nc(/C=C3/C(=O)Nc4ccccc43)c3ccccn23)cc(OC)c1OC`, the growth was 73.6%. Work on `COc1ccc(C2=NN(C(=O)c3cc(-c4ccc(C)cc4)nc4ccccc34)C(c3cc(-c4ccccc4)nn3-c3ccccc3)C2)cc1` (stereo not given) yielded a growth of 82.6%. With `CCOC1=C(Cl)C(=O)C(OCC)=C(Cl)C1=O` the growth was 107%. Compound `O=C(Nc1ccc(-n2cc(-c3ccncc3)c(-c3ccc(Cl)c(O)c3)n2)cc1)c1ccc(Cl)c(Cl)c1` has a growth of 12.2%. `COc1ccc2nc3cc(Cl)ccc3c(NCCCNC(C)=O)c2c1` gave a growth of 23.6%. Work on `COc1ccccc1Nc1nnc(COc2ccc(CNC(=O)CCCC/C=C/C(C)C)cc2OC)o1` yielded a growth of 88.3%. `CCOc1ccc(Br)cc1/C=C(\C#N)c1ccc([N+](=O)[O-])cc1` gave a growth of 84.7%. `CCCCCCCCCCCCOC(=N)N(C)C` showed a growth of 96.7%. In the case of `N=C(N)c1ccc(-c2ccc(-c3cc(Cl)cc(Cl)c3)s2)cc1`, the growth is reported as -85.9% (active). `CCN(CC)CCCC(C)Nc1c(C)cnc2cc(Cl)c(C)cc12` (stereo not given) gave a growth of 86.8%. For `C/C=C(/C)C(=O)OC1C=C(CO)C(=O)C(OC(=O)C2(C)OC2C)C1C(C)C` (stereo not given), the growth was -14.5% (active). With `O=C(CCl)c1ccc2c(c1)CCCC2` the growth was 69.6%. `COc1cc2c(c(OC)c1OC)C(=O)CC(c1cccc(C(=O)Nc3cccc(Br)c3)c1)O2` (stereo not given) gave a growth of 72.1%. With `CC1C(=O)CCCC1=O` the growth was 96.6%. `O=C1C(=O)c2ccccc2C(O)=C1CCCc1ccc(Oc2ccccc2)cc1` showed a growth of 74.1%. Compound `COC(=O)CC(=O)C(=O)OC` has a growth of 103%. `CCCC[N+](C)(N)CCCC` gave a growth of 98%. With `CCCCN(CCCC)c1ccc(C(=O)O)cc1` the growth was 97.3%. For `O=Nc1c(-c2c(O)[nH]c3cc(Br)ccc23)[nH]c2ccccc12`, the growth was 1.93% (active). Work on `C=CC1CN2CCC1CC2C(O)c1ccnc2ccc(OC)cc12` (stereo not given) yielded a growth of 104%. For `O=C(/C=C1\C(=O)N(Cc2ccccc2)c2ccccc21)c1ccc(OCCN2CCCCC2)cc1`, the growth was -49.9% (active). In the case of `COc1ccccc1Cn1cc2c(c1)-c1oncc1CC2`, the growth is reported as 15.7%. `Cc1nc(NC(=O)NC2CCCCC2)sc1C(=O)NN` gave a growth of 91.5%. `Oc1ccc(N=Nc2ccc(N=Nc3ccccc3)cc2)cc1` gave a growth of 40.7%. Work on `Cc1ccc(C(=O)C(Br)C(Br)c2ccccc2)cc1` (stereo not given) yielded a growth of 80.3%. Work on `COc1cc(-c2nn(-c3ccc(NC(=O)c4ccc(Cl)c(Cl)c4)cc3)cc2-c2ccncc2)ccc1Cl` yielded a growth of 10.9%. Compound `O=C(CBr)OCc1ccc([N+](=O)[O-])o1` has a growth of 93.9%. With `CC[N+](C)(C)N` the growth was 103%. With `Nc1nc2c(c3cnccc13)C(c1cccc(Br)c1)Cc1cnccc1-2` (stereo not given) the growth was 7.06% (active). `COC(=O)c1c[n+]([O-])ccc1OC` gave a growth of 103%. In the case of `COc1ccc(C(=O)N2N=C(c3ccc(Br)cc3)CC2c2cn(-c3ccccc3)nc2-c2ccccc2)cc1` (stereo not given), the growth is reported as 58.9%. For `Nc1nc(-c2cccc(Br)c2)cc(-c2cc3ccccc3oc2=O)n1`, the growth was 106%. Work on `C/C(CCC(=O)O)=N/Nc1ccc([N+](=O)[O-])cc1` yielded a growth of 34.5%. With `CCCCCCCCCCN1CC2CCCCC2C1` (stereo not given) the growth was 35%. Compound `Cc1nc(NC(=S)Nc2ccc(F)cc2)sc1C(=O)NNC(=S)Nc1ccc(F)cc1` has a growth of 61.9%. Compound `C[C@@H](c1ccc2c(c1)[nH]c1ccc(Cl)cc12)c1nc2ccc(Cl)cc2[nH]1` has a growth of 90.1%. With `Cc1sc(NC(=O)c2ccc(C(C)(C)C)cc2)c(C(=O)O)c1C` the growth was 45.9%. `c1ccc(Nc2ncc3c(n2)-c2cccn2CC3)cc1` gave a growth of 32.9%. In the case of `CC(=O)Nc1ccc(C(=O)/C=C/c2ccc(N(C)C)cc2)cc1`, the growth is reported as 94.1%.
